From PubChem
Most compounds without a hit are left out; they make up all but 4.9% or so of the library.
Beta cell apopt = inhibitors of cytokine-induced beta cell apoptosis, primary screen, luminescence. 0.8% of 300,000 active. INS-1E cytokine-induced death, ATP luminescence, 48 h; percent of positive-control rescue, neutral wells zero. protection from apoptosis, % (test concentration not listed);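 active means Every replicate reaches about 75%, or at least half do and their mean reaches it too, limit read from the data; inconclusive means At least half of replicates reach the limit but their mean does not; inactive means Under half of replicates reach the limit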;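 further: higher means more ATP so stronger rescue from cytokine killing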
Mdm2-MdmX inh = inhibitors of human Mdm2-MdmX association, primary screen, cell-based, luminescence, split luciferase, SaOS-2, uHTS; Protein Mdm4 (Homo sapiens) + E3 ubiquitin-protein ligase Mdm2 (Homo sapiens), …; SaOS-2 split-luciferase Mdm2/MdmX complementation; inhibition, % at 8 µM; 3% of 330,000 active;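 active means inhibition of at least 50% at 8 µM in the primary screen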
PP1 counter = PP1-alpha phosphatase inhibitors, primary screen, counter-screen for PP5 inhibitor project, biochemical, fluorescence, OMFP substrate, single point; inhibition, % at 6.7 µM; purified PP1alpha; 0.9% of 320,000 active; AID 2235, 2010;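 active means inhibition above the mean inhibition of all tested compounds plus 3 SD, computed separately for each screening campaign, cut at about 15% in these data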
CSC inhib = cancer stem cell viability inhibitors, primary screen, luminescence | AID 2717, 2010 | 1.1% of 300,000 active | cancer stem cell-like cells viability | inhibition, % at 7.5 µM; in the data active means inhibition above about 75%; inconclusive means no clear call, values can overlap the other calls; tested in HMLE shEcad cells
Calb FLC = C. albicans growth inhibition with fluconazole, primary screen, CaCi-2 strain, Alamar Blue fluorescence; 0.57% of 300,000 active; growth inhibition, % (concentration not given with the values); C. albicans CaCi-2 (fluconazole-resistant clinical isolate) + fluconazole, 48 h;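 active means growth inhibition above about 58% in most replicates, limit read from the data, passing the limit was not always enough; inconclusive means exactly half the replicates above a set limit; inactive means most replicates below a set limit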;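 further: all wells also contain fluconazole at 8 µg/ml as a sub-toxic cotreatment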
PP5 primary = PP5 phosphatase inhibitors, primary screen, biochemical, fluorescence; 0.18% of 320,000 active; purified PP5c, OMFP substrate fluorescence; AID 1987, 2009; inhibition, % at 6.7 µM; Serine/threonine-protein phosphatase 5 (Homo sapiens), P53041;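 active means inhibition above the campaign's mean inhibition across all tested compounds plus 3 SD, cut at about 9.5% in these data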
PP5 inh confirm = PP5 phosphatase inhibitors, confirmation, biochemical, fluorescence, human; Purified PP5, fluorogenic phosphatase substrate; inhibition, % at 6.7 µM; shares compounds with PP5 primary; 22% of 460 active; AID 2331, 2010; in the data active means inhibition above about 9.5%
PP1 inh counter = PP1 phosphatase inhibitors, counter-screen for PP5 inhibitor project, biochemical, fluorescence, triplicate | shares compounds with PP5 primary | PP1 enzyme, fluorescent phosphatase substrate | inhibition, % at 6.7 µM | 4% of 460 active | AID 2355, 2010; in the data active means inhibition above about 16%
Numbers stand for hits; – = inactive; ? = inconclusive; · = no result shown.

SMILES | Beta cell apopt | Mdm2-MdmX inh | PP1 counter | CSC inhib | Calb FLC | PP5 primary | PP5 inh confirm | PP1 inh counter
O=C(N[C@@H](Cc1ccccc1)C(=O)N1CCC2(CC1)NCCc1[nH]cnc12)c1cccc(F)c1 | – | – | – | – | – | – | · | ·
Cn1ccnc1C(=O)c1ccc(Cl)c(S(=O)(=O)N2CCOCC2)c1 | · | – | – | · | – | 10.0 | – | –
O=C(COc1coc(CN2CCN(c3ccccc3F)CC2)cc1=O)NCC1CCCO1 (configuration not stated) | · | – | – | – | – | – | · | ·
Cc1ccc(S(=O)(=O)/N=C2\C=C(Nc3cccc(C(=O)O)c3)C(=O)c3ccccc32)c(C)c1 | 95.3 | – | – | – | – | 9.8 | 35.9 | –
c1ccc(Cn2c[n+](Cc3ccccc3)cn2)cc1 | – | – | – | – | – | – | · | ·
O=C(Nc1ccc(O)cc1)C1CCCO1 (configuration not stated) | – | – | – | · | – | 10.8 | – | –
O=C1CC(N2CCN(c3ccc(Cl)cc3)CC2)C(=O)N1c1ccccc1 (configuration not stated) | – | – | – | – | – | 10 | – | –
COc1ccccc1NC(=O)C(C)N1C(=O)C2CCCCC2C1=O (configuration not stated) | – | – | – | – | · | – | · | ·
CC(=O)Nc1ccc(S(=O)(=O)Nc2ccc3c(c2)OCCO3)cc1Cl | – | – | – | – | – | – | · | ·
CCn1ncc(NC(=S)NCCc2ccc(OC)c(OC)c2)c1C(N)=O | – | – | – | – | – | – | · | ·
O=[N+]([O-])c1ccc(N(c2ccccc2)c2ccccc2)cc1 | – | – | – | – | – | 9.9 | – | –
CCOC(=O)c1c(C(F)(F)C(F)(F)C(F)(F)C(F)(F)F)n[nH]c1C | – | – | – | · | – | 14 | 9.9 | –
CCc1c(C(=O)NCCc2ccc(OC)c(OC)c2)[nH]c(C)c1C(C)=O | – | – | – | – | – | 12.5 | – | –
CCOc1ccc(/C=N/NC(=O)c2ccc(F)cc2)cc1CN1CC2CC(C1)c1cccc(=O)n1C2 (configuration not stated) | – | – | – | – | · | – | · | ·
COc1ccc(OC)c(S(=O)(=O)n2ccnc2C(C)C)c1 | – | – | – | – | – | – | · | ·
COc1ccc(C(=O)NC2CCN(CC(=O)NCc3cccc(OC)c3)CC2)cc1 | – | – | – | – | – | 12 | – | –
Cc1nn(Cc2c(F)c(F)c(F)c(F)c2F)c(C)c1NC(=O)c1ccc(COc2ccc(Cl)cc2Cl)o1 | – | – | – | – | – | 10 | – | –
Cc1noc(/C=C/c2ccco2)c1S(=O)(=O)N1CCC(C(=O)NC(C)c2ccccc2)CC1 (configuration not stated) | – | – | – | – | – | – | · | ·
O=C(Nc1ccc(OC(F)(F)F)cc1)C1CCCN(C(=O)c2ccc(Cl)cc2)C1 (configuration not stated) | – | – | – | – | · | 14 | – | –
COc1ccc(S(=O)(=O)NCCc2cn3nc(C)c(C)nc3n2)cc1F | – | – | – | – | – | – | · | ·
Nc1ccccc1C(=O)NCCCN1CCN(c2cccc(Cl)c2)CC1 | – | – | – | – | – | – | · | ·
CC(=O)N1CCN(CC(=O)Nc2ccccc2Sc2ccc(Cl)cc2)CC1 | – | – | – | – | – | – | · | ·
O=C(Nc1nccs1)c1ncc(Cl)c(Cl)c1Cl | – | – | – | – | – | – | · | ·
COc1ccccc1CNC(=O)Cn1ccsc1=N | – | – | – | – | – | – | · | ·
CCOC(=O)CC1COCCN1C(=O)c1cc(COc2ccc(F)cc2Cl)on1 (configuration not stated) | – | – | – | – | – | – | · | ·
SMILES | Beta cell apopt | Mdm2-MdmX inh | PP1 counter | CSC inhib | Calb FLC | PP5 primary | PP5 inh confirm | PP1 inh counter
O=S(=O)(O)c1nc2ccccc2n1Cc1cccc2ccccc12 | – | – | – | – | – | – | · | ·
Cc1ccc(S(=O)(=O)Nc2cccnc2)cc1C | – | – | – | – | – | – | · | ·
COc1ccc(S(=O)(=O)N2CCCC2CNC(=O)C(=O)NCc2ccc(C)cc2)cc1 (configuration not stated) | – | – | – | · | – | – | · | ·
O=C(Nc1ccn(Cc2c(F)c(F)cc(F)c2F)n1)c1ccc(COc2ccc(Cl)cc2Cl)o1 | – | – | – | – | – | 9.8 | – | –
COC(=O)CCC(=O)OC1(C)C(=O)C2=CN(CC(C)C)C(c3ccc(OC)cc3)=CC2=C(Br)C1=O (configuration not stated) | – | – | – | – | – | 15 | 31 | –
O=C(COc1cccnc1[N+](=O)[O-])c1ccc(Cl)s1 | – | – | – | – | – | 10.7 | – | –
Cc1ccc(S(=O)(=O)/N=C2/C=C(Sc3ncn[nH]3)C(=O)c3ccccc32)c(C)c1 | 128.5 | · | – | 102.6 | · | 13.2 | 36.5 | –
COc1ccc(-n2nc(N)c(C(N)=O)n2)cc1 | – | – | – | – | – | – | · | ·
Cc1ccc(/C=C2/Sc3ccccc3N(CC(=O)NCC3CCCO3)C2=O)cc1 (configuration not stated) | – | – | – | – | – | – | · | ·
CCc1ccc(NC(=O)CN(CC(=O)Nc2ccc(CC)cc2)CC(C)O)cc1 (configuration not stated) | – | – | – | – | – | 11.5 | – | –
CCCn1c(SCC(=O)NC2CCCC2)nnc1-c1ccccn1 | – | – | – | – | – | 11 | – | –
COc1ccccc1C(=O)N1CCc2ccccc21 | – | – | – | – | – | – | · | ·
Nc1cc2nsnc2cc1Br | – | – | – | – | – | 11 | 49 | –
C=C(C)c1cccc(C(C)(C)NC(=O)Nc2cccnc2)c1 | – | – | – | – | – | – | · | ·
N#Cc1c(N)nc2c3c(sc(=N)c2c1N)NC(=O)CC3c1ccccc1 (configuration not stated) | – | – | – | – | – | – | · | ·
O=C(NNc1ccc(C(F)(F)F)cc1[N+](=O)[O-])c1ccc(NS(=O)(=O)c2ccc(F)cc2)cc1 | – | · | – | – | – | 10 | – | –
O=C(NCCCCc1ccccc1)c1ccccc1F | – | – | – | – | – | 11.8 | – | –
COC(=O)c1[nH]c(C)c(/C(O)=C2\C(=O)C(=O)N(CCN3CCOCC3)C2c2ccccc2OC)c1C (configuration not stated) | – | – | – | – | – | 11 | – | –
Cc1ccc(Nc2nc(/N=C/NO)n[nH]2)cc1C | – | – | – | – | – | 11 | – | –
COc1ccc(-c2cn(-c3ccc(Cl)cc3)c3[n+]2CCCCC3)cc1 | 100 | – | – | – | – | 19 | – | –
CCOC(=O)N1CCC2(CC1)NCCc1c2[nH]c2ccccc12 | – | – | – | – | – | 12 | – | –
COc1cccc(NC(=O)CN(C)C(=O)c2cccnc2Nc2cccc(C(F)(F)F)c2)c1 | – | – | – | · | · | 14.4 | 9.7 | –
